HP1b chromo inh = HTS for Inhibitors of HP1-beta Chromodomain Interactions with Methylated Histone Tails. Potency, µM (series often up to 114 µM), actives largely listed as inhibitors. AlphaScreen HP1-beta / biotin-H3K9me3 peptide binding. actives 0.56% (n = 390,000); note: nearly all actives have a fitted effect of over 70% in size
Target sequence (P83916 whole entry, looked up): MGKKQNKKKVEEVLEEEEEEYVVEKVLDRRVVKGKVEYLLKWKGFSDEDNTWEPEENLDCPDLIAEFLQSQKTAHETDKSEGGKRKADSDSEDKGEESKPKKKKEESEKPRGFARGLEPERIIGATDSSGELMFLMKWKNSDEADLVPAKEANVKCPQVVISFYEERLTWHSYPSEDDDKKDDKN
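HP1-beta protein (50 nM final) preincubated 30 min at room temperature with biotinylated H3(1-18)K9me3 peptide (50 nM) in PBS pH 7.4, 0.01% Tween-20, then compound added for 30 min. AlphaScreen streptavidin donor/nickel chelate acceptor beads (10 ug/mL final), 30 min dark, luminescence read.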
JMJD2A Tudor inh = qHTS Assay for Inhibitors of JMJD2A-Tudor Domain; AID 504339, 2011; Potency, µM (highest dose often 114 µM), actives largely listed as inhibitors; actives 4.4% (n = 390,000); AlphaScreen JMJD2A-Tudor / H3K4me3 peptide binding; note: nearly all actives have a fitted effect of over 50% in size
L3MBTL1 block = qHTS Assay for the Inhibitors of L3MBTL1; AlphaScreen L3MBTL1–H3K9me1 peptide binding; actives 0.66% (n = 230,000); Lethal(3)malignant brain tumor-like protein 1 (Homo sapiens), Q9Y468; Potency, µM (highest dose often 57.1 µM), most hits filed as inhibitors; note: nearly all actives have a fitted effect of over 60% in size
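AlphaScreen assay: L3MBTL1 (50 nM final) was preincubated 30 min at room temperature with biotinylated H3(1-15)K9me1 peptide (75 nM final), then 30 min with library compounds; streptavidin donor and nickel chelate acceptor beads (10 ug/mL final) added, 30 min dark.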
BAZ2B inh = qHTS Assay for Inhibitors of BAZ2B | Bromodomain adjacent to zinc finger domain protein 2B (Homo sapiens), Q9UIF8 | AlphaScreen BAZ2B-H3K14Ac peptide displacement | Potency, µM (top dose mostly 114 µM), usual class: inhibitors | actives 4.4% (n = 360,000) | AID 504333, 2011; note: nearly all actives have a fitted effect of over 60% in size
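AlphaScreen luminescence quantifies BAZ2B engagement of H3K14Ac peptide; the protein and biotinylated peptide are both at 50 nM final, buffer PBS pH 7.4 with 0.01% Tween-20, all steps at room temperature.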
G9a block = qHTS Assay for Inhibitors of Histone Lysine Methyltransferase G9a | Histone-lysine N-methyltransferase EHMT2 (Homo sapiens), Q96KQ7 | G9a H3K9 monomethylation, AlphaScreen, 2 h | Potency, µM (top dose mostly 102 µM), actives largely listed as inhibitors | actives 8.8% (n = 350,000) | AID 504332, 2011; note: nearly all actives have a fitted effect of over 75% in size
Target sequence (Q96KQ7 913-1193 limits assumed): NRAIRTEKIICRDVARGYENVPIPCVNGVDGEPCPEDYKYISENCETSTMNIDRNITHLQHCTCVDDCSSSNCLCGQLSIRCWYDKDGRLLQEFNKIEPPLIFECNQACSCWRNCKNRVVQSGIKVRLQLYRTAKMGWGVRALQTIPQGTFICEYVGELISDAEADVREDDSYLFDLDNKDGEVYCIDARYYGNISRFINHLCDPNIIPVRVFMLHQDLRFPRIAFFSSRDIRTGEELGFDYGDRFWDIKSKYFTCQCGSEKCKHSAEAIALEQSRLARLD
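AlphaScreen detection with an anti-monomethyl H3K9 antibody quantified product after a 2 h room-temperature reaction containing 500 nM biotinylated H3K9 peptide, 20 µM SAM and 20 nM enzyme, which had been preincubated 15 min with compound.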
Sfp PPTase inh = qHTS Assay for Inhibitors of Bacillus subtilis Sfp phosphopantetheinyl transferase (PPTase). 4'-phosphopantetheinyl transferase ffp (Bacillus subtilis), Q9F4F7. AID 1490, 2009. Potency, µM, most hits filed as inhibitors. Biochemical Sfp PPTase activity, qHTS. actives 3.5% (n = 310,000);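 note: the enzyme is Sfp with the accession as filed and its product quenches rhodamine fluorescence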
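With Hepes-Na pH 7.6 buffer containing 10 mM MgCl2, Sfp (15 nM) modified BHQ-2-YbbR (12.5 uM) using rhodamine-CoA (5 uM). Two reads 30 minutes apart at 525/598 nm yielded each well's rate.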
Each line names hits and unclear results; the compound was inactive in the other large screens. The list is not random: actives were taken first. Their share in the collection is about 12%. Calls come from the whole dose curve; as a rule, active = well fitted curve in the direction sought with a large enough effect; inconclusive = small, poorly fitted or top-dose-only effect, or another doubt; inactive = no such curve, though single readings can be large; an effect the other way counts as inactive or inconclusive.

Cc1ccc(C2(C)NC(=O)N(CC(=O)Nc3ccc(Cl)c(S(=O)(=O)N4CCCCC4)c3)C2=O)cc1 (stereo unspecified)	G9a block 39.8µM (no result: Sfp PPTase inh)
COc1ccc(C(=O)Nc2sc3c(c2C(N)=O)CCCC3)cc1OC	none (no result: HP1b chromo inh, JMJD2A Tudor inh, L3MBTL1 block, BAZ2B inh, G9a block)
CC(=O)c1cccc(NC(=O)CCCN2C(=O)COc3ccc(C)cc32)c1	none (no result: L3MBTL1 block, Sfp PPTase inh)
COCCNC(C)C(=O)Nc1ccc(Br)cc1 (stereo unspecified)	JMJD2A Tudor inh 4µM, BAZ2B inh 50µM, G9a block 11µM
C#CCOCCOCCOCCNc1nc(N2CCN(C(=O)CCCCCCCCCCNC(=O)[C@H](CCCCN)n3cc(CCCC(=O)O)nn3)CC2)nc(N2CCN(C(=O)CCCCCCCCCCNC(=O)[C@@H]([C@H](C)O)n3cc(C)nn3)CC2)n1	JMJD2A Tudor inh inconclusive (no result: Sfp PPTase inh)
Cc1ccc(NC(=O)CSc2nnc(-c3ccco3)o2)cc1	none (no result: L3MBTL1 block)
Cn1cccc1/C=C1\SC(=S)N(NC(=O)c2ccccc2O)C1=O	HP1b chromo inh inconclusive, JMJD2A Tudor inh inconclusive, BAZ2B inh 31.6µM, G9a block 5.01µM, Sfp PPTase inh inconclusive
COCc1c(C(=O)N/N=C\c2ccccn2)nnn1-c1nonc1N	JMJD2A Tudor inh 79µM, BAZ2B inh 40µM, G9a block 0.79µM, Sfp PPTase inh 56µM (no result: L3MBTL1 block)
Cc1cc(C)nc(NC(=O)C(C)C)n1	none
COc1cccc(NC(=O)CSc2nnc(Cc3cccn3C)n2-c2ccc(F)cc2)c1	JMJD2A Tudor inh inconclusive, BAZ2B inh 50.1µM, G9a block inconclusive
O=C(C/C=N/OCc1ccc(Cl)cc1Cl)c1ccccc1	none
COc1cccc(CNC(=O)CSc2nc3ccc(C)cc3[nH]2)c1	none (no result: L3MBTL1 block)
COC(=O)C1=C(C)NC2=C(C(=O)c3ccccc32)C1c1cccc(OC)c1 (stereo unspecified)	G9a block 50µM (no result: L3MBTL1 block)
Cc1ccc([N+](=O)[O-])c(NC(=O)COC(=O)C2CC3CCCC(C2)C3=O)c1C (stereo unspecified)	G9a block 79µM (no result: L3MBTL1 block)
CN1CCN(C(CNC(=O)C(=O)Nc2ccc(Cl)cc2)c2cccnc2)CC1 (stereo unspecified)	none (no result: L3MBTL1 block, Sfp PPTase inh)
C(=N\Nc1nc(Nc2ccccc2)nc(N2CCOCC2)n1)/c1c[nH]c2ccccc12	JMJD2A Tudor inh 50µM, BAZ2B inh 32µM (no result: G9a block)
O=S(=O)(CCC1CCCCN1)c1ccccc1 (stereo unspecified)	none (no result: L3MBTL1 block)
COc1cccc(-c2nc(NC3CC3)c3ccccc3n2)c1	none (no result: HP1b chromo inh, JMJD2A Tudor inh, L3MBTL1 block, BAZ2B inh)
N#Cc1ccccc1N1CCN(C(=O)c2ccc(NC(=O)c3ccc(Br)o3)cc2)CC1	JMJD2A Tudor inh 56µM, L3MBTL1 block inconclusive, BAZ2B inh 50µM (no result: Sfp PPTase inh)
COc1ccc(NC2CCCN(C(=O)c3cccs3)C2)cc1 (stereo unspecified)	BAZ2B inh inconclusive, G9a block 50µM (no result: L3MBTL1 block)
COc1ccc2nc(C)cc(N3CCC(C(N)=O)CC3)c2c1	none (no result: L3MBTL1 block)
OC(CNC1CCCCC1)CN1CCN(CC(O)CNC2CCCCC2)CC1 (stereo unspecified)	none (no result: HP1b chromo inh, JMJD2A Tudor inh, L3MBTL1 block)
Cc1ccc(C(=O)N2CC(C)CC(C)C2)cc1NC1=NC2CS(=O)(=O)CC2S1 (stereo unspecified)	none
CCOc1cc(CN2CCN(C(=O)c3cccc4ccccc34)CC2)ccc1OC	HP1b chromo inh inconclusive, JMJD2A Tudor inh 20µM, BAZ2B inh 50µM, G9a block 22µM, Sfp PPTase inh inconclusive
CC(=O)N1CCN(c2ccc(NC(=O)c3ccccc3)cc2)CC1	none
COc1ccc(N2CCN(C(=O)c3cc(S(=O)(=O)N4CCCCCC4)ccc3OC)CC2)cc1	HP1b chromo inh inconclusive, JMJD2A Tudor inh inconclusive, BAZ2B inh inconclusive, G9a block 50µM (no result: Sfp PPTase inh)
O=[N+]([O-])c1ccccc1Nc1cccc(F)c1	HP1b chromo inh inconclusive, JMJD2A Tudor inh 44.7µM (no result: L3MBTL1 block, BAZ2B inh, G9a block, Sfp PPTase inh)
COc1ccc(C=CC(=O)c2cc(O)ccc2O)cc1	HP1b chromo inh inconclusive, JMJD2A Tudor inh 39.8µM (no result: L3MBTL1 block, BAZ2B inh, G9a block, Sfp PPTase inh)
C=CCN=C1NN=C(c2ccc3c(c2)OCCO3)CS1	G9a block 40µM
O=C(NCc1ccccc1)c1ccc2c(=O)n(CC3CCCO3)c(=S)[nH]c2c1 (stereo unspecified)	JMJD2A Tudor inh 89µM
COCCn1c(=N)c(S(=O)(=O)c2ccc(F)cc2)cc2c(=O)n3ccccc3nc21	none (no result: L3MBTL1 block)
Cc1ccc(CNS(=O)(=O)c2ccc3[nH]c4c(c3c2)CCCCC4)cc1	none (no result: L3MBTL1 block, Sfp PPTase inh)
O=C(OCC1CCCO1)c1ccc2c(c1)N(Cc1cccc(Cl)c1)C(=O)c1ccccc1S2(=O)=O (stereo unspecified)	none (no result: L3MBTL1 block, Sfp PPTase inh)
CC1=C(/C=C/C(C)=C/C=C/C(C)=C/CO)C(C)(C)CCC1	Sfp PPTase inh inconclusive (no result: L3MBTL1 block, BAZ2B inh, G9a block)
O=C1C=C[C@@H](O)[C@H]2[C@@H]3C(=O)N(C[C@@H]4CCCO4)C(=O)[C@@H]3CC[C@H]12	none (no result: HP1b chromo inh, JMJD2A Tudor inh, L3MBTL1 block, BAZ2B inh, G9a block)
CN1C(=O)NC(c2ccccc2)C2=C1CN(c1cccc(C(F)(F)F)c1)C2=O (stereo unspecified)	G9a block 50µM
CC(C)N(Cc1cn[nH]c1-c1ccc(-c2ccccc2)cc1)Cc1nccn1C	HP1b chromo inh inconclusive, JMJD2A Tudor inh 56µM, BAZ2B inh 56µM, G9a block inconclusive
COc1ccc(CCC(=O)N2CCCC(Nc3ccc(OC)cc3)C2)cc1 (stereo unspecified)	BAZ2B inh inconclusive, G9a block 40µM (no result: L3MBTL1 block)
Nc1nnc(CC(c2ccccc2)c2ccccc2)s1	none (no result: L3MBTL1 block)
Cc1cccc(CNc2ccnc(-c3ccoc3)n2)c1	Sfp PPTase inh 50µM (no result: HP1b chromo inh, JMJD2A Tudor inh, L3MBTL1 block, BAZ2B inh, G9a block)

Bioassay records from PubChem BioAssay.
